# Article PMC7862700, “An all-to-all approach to the identification of sequence-specific readers for epigenetic DNA modifications on cytosine”
# How the values were obtained:
# Experiment in all cases: DAPPL (digital affinity profiling via proximity ligation, sequencing); 10 mM Tris-HCl pH 7.5, 50 mM NaCl, 1 mM DTT, 4% glycerol, room temperature, 30 min; GST-TFs on glutathione beads, 16-mer random dsDNA library, 0.1% formaldehyde crosslink after washing; high values mean tight binding
# FLI1 = target: T1, FLI1 (Homo sapiens, UniProt Q01543 1-452); conditions: protein: recombinant; tags: N-terminal GST; dsDNA, one strand shown
# T1 sequence: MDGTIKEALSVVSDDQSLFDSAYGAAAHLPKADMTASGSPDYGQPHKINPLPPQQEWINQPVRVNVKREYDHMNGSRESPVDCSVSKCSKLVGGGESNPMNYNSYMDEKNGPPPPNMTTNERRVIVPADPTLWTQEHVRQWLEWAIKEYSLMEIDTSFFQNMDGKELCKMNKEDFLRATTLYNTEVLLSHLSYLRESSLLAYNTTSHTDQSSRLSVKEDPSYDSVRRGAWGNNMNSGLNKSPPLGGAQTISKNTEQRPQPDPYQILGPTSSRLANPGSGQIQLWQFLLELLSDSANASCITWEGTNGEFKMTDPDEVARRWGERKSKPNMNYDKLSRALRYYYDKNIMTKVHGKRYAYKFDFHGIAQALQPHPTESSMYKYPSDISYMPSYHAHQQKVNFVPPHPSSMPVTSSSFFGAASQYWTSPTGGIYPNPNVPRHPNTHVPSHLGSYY
# How it was run: (§1)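 Binding signal is given per hexamer as its read frequency for a factor divided by its frequency in the tag-only sample. GST-fused human transcription factors were expressed in yeast, captured on glutathione beads, barcoded with DNA and pooled with that sample, then incubated with 200 nmole of a 16-mer random double-stranded DNA library in Tris/NaCl/DTT/glycerol buffer for 30 min at room temperature. The pools were then washed, crosslinked, proximity-ligated, amplified by PCR and sequenced on an Illumina NextSeq500.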
# ELK1 = target: T2, ELK1 (Homo sapiens, UniProt P19419 1-428); conditions: protein: recombinant; tags: N-terminal GST; dsDNA, one strand shown
# T2 sequence: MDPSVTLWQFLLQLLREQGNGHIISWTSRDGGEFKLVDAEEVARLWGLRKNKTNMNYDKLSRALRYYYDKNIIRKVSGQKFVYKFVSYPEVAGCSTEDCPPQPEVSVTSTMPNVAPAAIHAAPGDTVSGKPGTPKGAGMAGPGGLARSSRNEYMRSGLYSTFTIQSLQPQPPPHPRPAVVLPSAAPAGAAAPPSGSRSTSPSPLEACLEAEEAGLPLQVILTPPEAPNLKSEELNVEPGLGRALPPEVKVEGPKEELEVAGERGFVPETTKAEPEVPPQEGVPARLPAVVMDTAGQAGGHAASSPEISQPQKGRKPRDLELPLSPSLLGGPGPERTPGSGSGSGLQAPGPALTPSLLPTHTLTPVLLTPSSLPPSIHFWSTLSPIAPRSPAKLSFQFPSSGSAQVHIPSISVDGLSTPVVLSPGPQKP
# How it was run: as §1
# GABPA = target: T3, GABPA (Homo sapiens, UniProt Q06546 1-454); conditions: protein: recombinant; tags: N-terminal GST; dsDNA, one strand shown
# T3 sequence: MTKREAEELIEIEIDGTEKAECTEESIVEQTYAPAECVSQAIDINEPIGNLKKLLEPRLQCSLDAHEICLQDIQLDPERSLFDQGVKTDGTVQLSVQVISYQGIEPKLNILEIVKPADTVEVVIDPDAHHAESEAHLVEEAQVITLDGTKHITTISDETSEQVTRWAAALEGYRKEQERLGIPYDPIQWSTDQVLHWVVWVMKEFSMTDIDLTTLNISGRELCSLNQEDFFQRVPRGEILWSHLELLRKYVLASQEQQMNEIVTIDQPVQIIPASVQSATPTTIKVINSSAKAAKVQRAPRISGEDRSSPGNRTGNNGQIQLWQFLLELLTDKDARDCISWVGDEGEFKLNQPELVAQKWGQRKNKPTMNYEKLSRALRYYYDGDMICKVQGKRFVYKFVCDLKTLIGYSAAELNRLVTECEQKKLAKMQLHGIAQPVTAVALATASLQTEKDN
# How it was run: as §1
# ERG = target: T4, ERG (Homo sapiens, UniProt P11308 1-479); conditions: protein: recombinant; tags: N-terminal GST; dsDNA, one strand shown
# T4 sequence: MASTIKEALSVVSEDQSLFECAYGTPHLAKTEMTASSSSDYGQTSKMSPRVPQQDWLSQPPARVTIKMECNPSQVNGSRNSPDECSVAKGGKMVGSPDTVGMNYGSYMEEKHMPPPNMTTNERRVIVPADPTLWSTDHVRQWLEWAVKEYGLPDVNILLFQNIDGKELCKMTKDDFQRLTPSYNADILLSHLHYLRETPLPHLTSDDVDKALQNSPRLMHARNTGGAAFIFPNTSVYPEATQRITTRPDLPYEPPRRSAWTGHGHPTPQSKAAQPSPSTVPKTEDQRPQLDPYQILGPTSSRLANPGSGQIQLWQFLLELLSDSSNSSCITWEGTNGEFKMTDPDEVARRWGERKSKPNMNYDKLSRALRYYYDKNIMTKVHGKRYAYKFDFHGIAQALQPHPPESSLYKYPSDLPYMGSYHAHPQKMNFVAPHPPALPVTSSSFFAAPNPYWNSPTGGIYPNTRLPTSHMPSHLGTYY
# How it was run: as §1
# ELF1 = ELF1 (Homo sapiens, UniProt P32519 1-619); conditions: protein: recombinant; tags: N-terminal GST; dsDNA, one strand shown
# How it was run: as §1
# EHF = target: T5, EHF (Homo sapiens, UniProt Q9NZC4 1-300); conditions: protein: recombinant; tags: N-terminal GST; dsDNA, one strand shown
# T5 sequence: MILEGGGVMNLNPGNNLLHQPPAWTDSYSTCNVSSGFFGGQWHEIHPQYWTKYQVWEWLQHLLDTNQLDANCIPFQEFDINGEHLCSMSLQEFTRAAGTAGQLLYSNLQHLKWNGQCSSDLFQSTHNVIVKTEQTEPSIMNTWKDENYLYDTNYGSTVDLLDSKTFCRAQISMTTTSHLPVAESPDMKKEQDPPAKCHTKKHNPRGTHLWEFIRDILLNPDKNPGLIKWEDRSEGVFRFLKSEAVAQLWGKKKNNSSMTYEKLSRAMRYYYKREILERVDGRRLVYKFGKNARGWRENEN
# How it was run: as §1
# SPI1 = SPI1 (Homo sapiens, UniProt P17947 1-270); conditions: protein: recombinant; tags: N-terminal GST; dsDNA, one strand shown
# How it was run: as §1
# SPIB = SPIB (Homo sapiens, UniProt Q01892 1-262); conditions: protein: recombinant; tags: N-terminal GST; dsDNA, one strand shown
# How it was run: as §1
# ELK3 = target: T6, ELK3 (Homo sapiens, UniProt P41970 1-407); conditions: protein: recombinant; tags: N-terminal GST; dsDNA, one strand shown
# T6 sequence: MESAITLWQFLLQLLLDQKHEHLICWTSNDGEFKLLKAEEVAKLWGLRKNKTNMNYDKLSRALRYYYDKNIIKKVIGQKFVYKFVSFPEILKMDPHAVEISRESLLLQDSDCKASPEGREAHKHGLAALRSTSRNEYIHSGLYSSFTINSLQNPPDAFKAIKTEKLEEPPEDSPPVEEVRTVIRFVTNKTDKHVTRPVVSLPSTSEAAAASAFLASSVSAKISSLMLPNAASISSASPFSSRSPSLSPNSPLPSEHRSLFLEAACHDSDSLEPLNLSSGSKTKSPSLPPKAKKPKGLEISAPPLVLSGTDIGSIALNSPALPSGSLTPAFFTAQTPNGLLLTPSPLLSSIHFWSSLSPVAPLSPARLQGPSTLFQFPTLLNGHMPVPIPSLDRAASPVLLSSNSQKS
# How it was run: as §1
# FEV = target: T7, FEV (Homo sapiens, UniProt Q99581 1-238); conditions: protein: recombinant; tags: N-terminal GST; dsDNA, one strand shown
# T7 sequence: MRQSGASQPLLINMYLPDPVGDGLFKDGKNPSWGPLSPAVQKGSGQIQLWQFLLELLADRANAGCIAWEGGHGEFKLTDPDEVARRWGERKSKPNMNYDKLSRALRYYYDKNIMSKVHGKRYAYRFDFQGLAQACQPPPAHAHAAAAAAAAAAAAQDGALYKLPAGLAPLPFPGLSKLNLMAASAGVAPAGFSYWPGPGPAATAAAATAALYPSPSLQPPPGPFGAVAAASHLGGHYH
# How it was run: as §1
# ETV5 = ETV5 (Homo sapiens, UniProt P41161 1-510); conditions: protein: recombinant; tags: N-terminal GST; dsDNA, one strand shown
# How it was run: as §1
# HSF1 = HSF1 (Homo sapiens, UniProt Q00613 1-529); conditions: protein: recombinant; tags: N-terminal GST; chain copies: 3; dsDNA, one strand shown
# How it was run: as §1
# SPIC = target: T8, SPIC (Homo sapiens, UniProt Q8N5J4 1-248); conditions: protein: recombinant; tags: N-terminal GST; dsDNA, one strand shown
# T8 sequence: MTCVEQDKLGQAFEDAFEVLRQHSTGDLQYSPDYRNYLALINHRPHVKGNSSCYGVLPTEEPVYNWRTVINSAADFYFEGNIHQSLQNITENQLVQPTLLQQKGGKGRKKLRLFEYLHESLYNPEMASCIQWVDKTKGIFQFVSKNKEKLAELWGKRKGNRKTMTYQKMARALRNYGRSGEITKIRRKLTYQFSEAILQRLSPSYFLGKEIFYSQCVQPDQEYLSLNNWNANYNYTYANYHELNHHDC
# How it was run: as §1
# ELF4 = ELF4 (Homo sapiens, UniProt Q99607 1-663); conditions: protein: recombinant; tags: N-terminal GST; dsDNA, one strand shown
# How it was run: as §1
# ELK4 = target: T9, ELK4 (Homo sapiens, UniProt P28324-2 1-405); conditions: protein: recombinant; tags: N-terminal GST; dsDNA, one strand shown
# T9 sequence: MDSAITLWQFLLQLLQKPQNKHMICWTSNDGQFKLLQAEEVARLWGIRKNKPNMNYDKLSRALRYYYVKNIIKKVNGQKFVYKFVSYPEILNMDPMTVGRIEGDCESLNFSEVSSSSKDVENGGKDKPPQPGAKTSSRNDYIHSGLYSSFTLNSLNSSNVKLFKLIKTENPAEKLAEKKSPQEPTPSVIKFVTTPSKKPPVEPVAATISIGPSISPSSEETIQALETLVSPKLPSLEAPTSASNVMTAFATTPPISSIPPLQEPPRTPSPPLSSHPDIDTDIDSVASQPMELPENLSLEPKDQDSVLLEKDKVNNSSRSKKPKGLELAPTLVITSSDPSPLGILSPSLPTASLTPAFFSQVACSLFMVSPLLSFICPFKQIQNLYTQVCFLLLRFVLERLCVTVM
# How it was run: as §1
# ETV2 = target: T10, ETV2 (Homo sapiens, UniProt O00321 1-342); conditions: protein: recombinant; tags: N-terminal GST; dsDNA, one strand shown
# T10 sequence: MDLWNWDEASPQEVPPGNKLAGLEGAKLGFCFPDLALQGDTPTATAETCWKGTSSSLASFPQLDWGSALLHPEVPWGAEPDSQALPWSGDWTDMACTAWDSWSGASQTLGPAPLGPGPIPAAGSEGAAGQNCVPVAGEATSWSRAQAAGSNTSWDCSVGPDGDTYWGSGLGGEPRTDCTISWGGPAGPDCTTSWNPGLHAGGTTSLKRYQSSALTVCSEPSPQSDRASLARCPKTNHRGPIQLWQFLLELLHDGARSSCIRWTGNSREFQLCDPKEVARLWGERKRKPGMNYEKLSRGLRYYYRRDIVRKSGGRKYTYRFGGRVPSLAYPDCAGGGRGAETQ
# How it was run: as §1
# ELF3 = target: T11, ELF3 (Homo sapiens, UniProt P78545 1-371); conditions: protein: recombinant; tags: N-terminal GST; dsDNA, one strand shown
# T11 sequence: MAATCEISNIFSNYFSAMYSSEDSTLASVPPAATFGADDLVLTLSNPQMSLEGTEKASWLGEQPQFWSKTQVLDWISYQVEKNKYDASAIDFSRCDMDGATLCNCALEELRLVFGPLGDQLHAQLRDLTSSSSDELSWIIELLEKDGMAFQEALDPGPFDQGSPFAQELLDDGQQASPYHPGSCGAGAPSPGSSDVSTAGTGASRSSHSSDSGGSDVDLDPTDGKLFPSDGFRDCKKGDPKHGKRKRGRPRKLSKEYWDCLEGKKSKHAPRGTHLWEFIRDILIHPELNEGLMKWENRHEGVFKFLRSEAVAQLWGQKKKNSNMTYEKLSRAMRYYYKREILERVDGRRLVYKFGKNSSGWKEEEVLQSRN
# How it was run: as §1
# CRX = CRX (Homo sapiens, UniProt O43186 1-299); conditions: protein: recombinant; tags: N-terminal GST; dsDNA, one strand shown
# How it was run: as §1
# ETV1 = ETV1 (Homo sapiens, UniProt P50549 1-477); conditions: protein: recombinant; tags: N-terminal GST; dsDNA, one strand shown
# How it was run: as §1
# SPIB, sequence (Q01892 whole entry): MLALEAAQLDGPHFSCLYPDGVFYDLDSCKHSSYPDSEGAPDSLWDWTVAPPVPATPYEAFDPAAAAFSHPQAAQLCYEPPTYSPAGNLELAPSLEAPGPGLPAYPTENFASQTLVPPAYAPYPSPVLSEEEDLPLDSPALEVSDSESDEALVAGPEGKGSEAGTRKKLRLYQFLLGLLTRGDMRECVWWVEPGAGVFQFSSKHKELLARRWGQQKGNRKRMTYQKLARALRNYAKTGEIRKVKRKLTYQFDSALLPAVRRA
# ETV5, sequence (P41161 whole entry): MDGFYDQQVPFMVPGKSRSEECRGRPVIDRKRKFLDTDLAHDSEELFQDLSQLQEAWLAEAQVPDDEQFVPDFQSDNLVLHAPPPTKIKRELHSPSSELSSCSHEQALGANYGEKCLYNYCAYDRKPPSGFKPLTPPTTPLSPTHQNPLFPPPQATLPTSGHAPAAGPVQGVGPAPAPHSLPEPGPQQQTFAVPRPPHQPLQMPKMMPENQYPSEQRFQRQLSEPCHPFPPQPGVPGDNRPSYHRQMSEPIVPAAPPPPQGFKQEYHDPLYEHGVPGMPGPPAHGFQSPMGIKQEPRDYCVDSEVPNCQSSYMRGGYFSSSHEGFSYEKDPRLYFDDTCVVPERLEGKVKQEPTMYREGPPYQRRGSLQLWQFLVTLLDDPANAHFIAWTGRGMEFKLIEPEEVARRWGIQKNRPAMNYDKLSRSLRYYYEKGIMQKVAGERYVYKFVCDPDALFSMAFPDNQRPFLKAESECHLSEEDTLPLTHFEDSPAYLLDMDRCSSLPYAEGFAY
# CRX, sequence (O43186 whole entry): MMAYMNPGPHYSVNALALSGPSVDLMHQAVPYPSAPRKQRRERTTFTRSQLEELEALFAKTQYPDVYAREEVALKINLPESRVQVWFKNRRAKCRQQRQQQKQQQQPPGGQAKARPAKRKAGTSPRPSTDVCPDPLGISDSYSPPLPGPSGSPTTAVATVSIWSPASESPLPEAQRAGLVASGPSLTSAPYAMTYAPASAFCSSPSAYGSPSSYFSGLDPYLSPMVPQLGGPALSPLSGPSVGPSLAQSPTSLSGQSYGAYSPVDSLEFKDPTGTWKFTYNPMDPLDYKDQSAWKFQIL
# ETV1, sequence (P50549 whole entry): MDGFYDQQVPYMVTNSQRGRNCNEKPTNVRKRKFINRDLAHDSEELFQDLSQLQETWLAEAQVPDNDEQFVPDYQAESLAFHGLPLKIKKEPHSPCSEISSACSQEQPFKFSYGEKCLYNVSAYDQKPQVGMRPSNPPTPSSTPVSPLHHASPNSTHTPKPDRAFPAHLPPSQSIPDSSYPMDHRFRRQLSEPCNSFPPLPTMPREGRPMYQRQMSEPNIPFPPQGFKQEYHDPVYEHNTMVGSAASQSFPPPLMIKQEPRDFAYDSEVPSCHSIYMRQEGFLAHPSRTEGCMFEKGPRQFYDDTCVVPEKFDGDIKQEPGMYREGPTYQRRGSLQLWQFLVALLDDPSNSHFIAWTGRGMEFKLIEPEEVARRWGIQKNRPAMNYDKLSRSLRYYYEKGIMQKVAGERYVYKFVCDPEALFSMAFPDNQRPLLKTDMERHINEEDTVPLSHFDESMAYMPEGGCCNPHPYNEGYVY
# ELF1, sequence (P32519 whole entry): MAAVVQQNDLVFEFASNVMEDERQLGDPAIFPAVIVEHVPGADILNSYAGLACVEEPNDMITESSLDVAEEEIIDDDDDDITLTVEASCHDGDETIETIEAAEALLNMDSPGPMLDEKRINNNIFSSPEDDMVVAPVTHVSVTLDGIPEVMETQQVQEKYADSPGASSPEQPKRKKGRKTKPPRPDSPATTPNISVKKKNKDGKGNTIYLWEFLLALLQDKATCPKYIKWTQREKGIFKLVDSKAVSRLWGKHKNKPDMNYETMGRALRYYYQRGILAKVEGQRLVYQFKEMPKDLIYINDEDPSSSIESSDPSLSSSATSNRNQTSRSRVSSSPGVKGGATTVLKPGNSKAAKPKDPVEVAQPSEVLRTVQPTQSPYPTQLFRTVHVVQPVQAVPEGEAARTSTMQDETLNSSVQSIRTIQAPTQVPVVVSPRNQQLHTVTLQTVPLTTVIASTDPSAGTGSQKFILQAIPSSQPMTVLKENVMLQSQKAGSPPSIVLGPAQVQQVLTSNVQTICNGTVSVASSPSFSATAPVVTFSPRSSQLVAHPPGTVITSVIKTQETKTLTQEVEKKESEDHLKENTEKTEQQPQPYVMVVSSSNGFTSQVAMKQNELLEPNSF
# ELF4, sequence (Q99607 whole entry): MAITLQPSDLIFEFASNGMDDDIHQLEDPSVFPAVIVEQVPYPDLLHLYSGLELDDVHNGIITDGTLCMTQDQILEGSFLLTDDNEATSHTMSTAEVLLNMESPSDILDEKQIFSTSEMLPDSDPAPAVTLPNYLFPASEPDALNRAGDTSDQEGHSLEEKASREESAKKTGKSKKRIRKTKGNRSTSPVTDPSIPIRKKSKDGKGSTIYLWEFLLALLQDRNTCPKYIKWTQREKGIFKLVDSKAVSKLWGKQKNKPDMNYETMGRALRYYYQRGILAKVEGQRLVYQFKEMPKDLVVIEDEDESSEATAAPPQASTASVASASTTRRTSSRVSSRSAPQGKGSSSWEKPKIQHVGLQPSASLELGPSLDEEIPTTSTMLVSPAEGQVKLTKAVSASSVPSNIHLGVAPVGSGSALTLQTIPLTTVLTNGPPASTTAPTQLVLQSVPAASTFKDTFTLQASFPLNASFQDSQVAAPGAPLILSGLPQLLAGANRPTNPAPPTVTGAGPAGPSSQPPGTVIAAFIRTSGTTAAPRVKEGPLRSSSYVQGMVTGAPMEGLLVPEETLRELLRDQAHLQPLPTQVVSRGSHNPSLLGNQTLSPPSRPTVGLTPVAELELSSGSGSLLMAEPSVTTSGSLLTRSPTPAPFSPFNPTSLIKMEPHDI
# HSF1, sequence (Q00613 whole entry): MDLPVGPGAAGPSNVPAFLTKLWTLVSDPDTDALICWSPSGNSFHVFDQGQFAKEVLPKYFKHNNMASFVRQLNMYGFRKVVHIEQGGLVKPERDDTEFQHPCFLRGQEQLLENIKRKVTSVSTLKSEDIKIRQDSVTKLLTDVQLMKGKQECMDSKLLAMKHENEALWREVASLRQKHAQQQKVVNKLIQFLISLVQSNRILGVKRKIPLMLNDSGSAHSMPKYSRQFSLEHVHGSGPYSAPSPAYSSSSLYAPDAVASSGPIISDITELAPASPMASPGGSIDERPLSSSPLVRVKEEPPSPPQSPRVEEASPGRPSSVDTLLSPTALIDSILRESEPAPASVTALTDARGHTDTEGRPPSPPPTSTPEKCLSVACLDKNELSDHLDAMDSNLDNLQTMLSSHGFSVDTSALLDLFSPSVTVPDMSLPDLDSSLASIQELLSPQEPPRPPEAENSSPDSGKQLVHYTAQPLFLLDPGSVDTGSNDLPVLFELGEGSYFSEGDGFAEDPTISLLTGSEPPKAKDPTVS
sequence,measurement,setting,value
GAAATA,binding signal,FLI1,"1.45 fold enrichment (6-mer frequency, TF over GST control)"
same,binding signal,ELK1,"1.42 fold enrichment (6-mer frequency, TF over GST control)"
same,binding signal,GABPA,"1.48 fold enrichment (6-mer frequency, TF over GST control)"
same,binding signal,ERG,"1.61 fold enrichment (6-mer frequency, TF over GST control)"
same,binding signal,ELF1,"1.45 fold enrichment (6-mer frequency, TF over GST control)"
same,binding signal,EHF,"1.64 fold enrichment (6-mer frequency, TF over GST control)"
same,binding signal,SPI1,"1.49 fold enrichment (6-mer frequency, TF over GST control)"
same,binding signal,SPIB,"1.54 fold enrichment (6-mer frequency, TF over GST control)"
same,binding signal,ELK3,"1.5 fold enrichment (6-mer frequency, TF over GST control)"
same,binding signal,FEV,"1.54 fold enrichment (6-mer frequency, TF over GST control)"
same,binding signal,ETV5,"1.63 fold enrichment (6-mer frequency, TF over GST control)"
same,binding signal,HSF1,"1.21 fold enrichment (6-mer frequency, TF over GST control)"
same,binding signal,SPIC,"1.43 fold enrichment (6-mer frequency, TF over GST control)"
same,binding signal,ELF4,"1.35 fold enrichment (6-mer frequency, TF over GST control)"
same,binding signal,ELK4,"1.39 fold enrichment (6-mer frequency, TF over GST control)"
same,binding signal,ETV2,"1.42 fold enrichment (6-mer frequency, TF over GST control)"
same,binding signal,ELF3,"1.62 fold enrichment (6-mer frequency, TF over GST control)"
same,binding signal,CRX,"1.11 fold enrichment (6-mer frequency, TF over GST control)"
same,binding signal,ETV1,"1.54 fold enrichment (6-mer frequency, TF over GST control)"
